From PubChem BioAssay (NCI)
This is part of a sample that, as a whole, favours compounds with a hit. Of some 83,000 tested, about 20% had one in any assay.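 Compound tested at a single concentration for 48 hours in 96-well plates; a percent growth value below 10 was scored as active.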 Calls of active or inactive are those of the source.

Each compound was assayed on T-47D breast (assay: NCI-60 one-dose screen, 48 h (100 = growth as untreated, 0 = no growth, -100 = all killed)). Details: 10 µM unless noted.
With `CC1=C(C#N)C2=NNCC(c3ccccc3)=NN2C(c2ccccc2)=C1` the growth was 98.8% (inactive). `O=C(O)c1ccc(-c2ccc(/C=N/NC(=O)c3[nH]c4ccc(Br)cc4c3-c3ccccc3)s2)cc1` was tested, and the growth was 16% (inactive). `N#Cc1c(-c2ccc(Cl)cc2)nc2n[nH]c(-c3ccc(Cl)cc3)c2c1-c1cccs1` was tested, and the growth was 6.48% (active). For `COc1c(F)ccc(C(=O)Nc2ccc3nc(NC(=O)C4CCCN(S(=O)(=O)c5cccc(Br)c5)C4)sc3c2)c1F` (centres undefined), the growth was 60.9% (inactive). For `O=c1[nH]c2ccc(Cl)cc2cc1CSc1nccc(-c2ccc(Cl)cc2)n1`, the growth was 41.6% (inactive). For `O=C(O)c1cccc(-c2ccc(/C=N/NC(=O)c3[nH]c4ccc(Br)cc4c3-c3ccccc3)s2)c1`, the growth was 54.5% (inactive). In the case of `O=c1[nH]c(=O)c2c(-c3cc4ccccc4oc3=O)ccnc2[nH]1`, the growth is reported as 74.2% (inactive). `N#Cc1c(-c2ccc(Br)cc2)nc2n[nH]c(-c3ccc(Br)cc3)c2c1-c1ccc(C(F)(F)F)cc1` was tested, and the growth was 3.49% (active). With `COc1cccc(/C=C/c2nc3ccccc3c(=O)n2CC(=O)Nc2ccc(Cl)cc2)c1` the growth was 6.29% (active). For `CSc1ccc(C(=O)Nc2ccc3nn(/C(C#N)=C/c4ccccn4)nc3c2)cc1`, the growth was -26% (active). For `O=C(/C=C/c1ccc(-c2ccccc2)cc1)c1nc2ccccc2n1Cc1ccc(Br)cc1`, the growth was 7.98% (active). With `COc1ccc2c(c1)c(/C=N/Nc1ccc3ccccc3n1)cn2C` the growth was 3.98% (active). In the case of `COc1c(F)ccc(C(=O)Nc2ccc3nc(NC(=O)C4CCCN(S(=O)(=O)c5ccc(Br)c(F)c5)C4)sc3c2)c1F` (centres undefined), the growth is reported as 67.5% (inactive). `N#Cc1c(-c2cccc(Cl)c2Cl)cc(-c2ccc3ccccc3c2)[nH]c1=O` was tested, and the growth was 37.6% (inactive). In the case of `Nc1cc2ccccc2c(=O)n1NC(=O)c1ccc(I)cc1`, the growth is reported as 101% (inactive). With `CCN(CC)c1ccnc(CNCCSC(c2ccccc2)(c2ccccc2)c2ccc(OC)cc2)c1` the growth was -15.8% (active). For `N#Cc1c(-c2ccccc2Cl)cc(-c2c[nH]c3ccccc23)[nH]c1=O`, the growth was 65% (inactive). In the case of `N#Cc1ccc(/C=N/NC(=O)c2[nH]c3ccc(Br)cc3c2-c2ccccc2)o1`, the growth is reported as 23.8% (inactive). With `Cc1nc(Nc2ncc(C(=O)Nc3c(C)cccc3Cl)s2)cc(N2CCN(CCCNC(=O)COc3ccc(C4CCC(=O)NC4=O)cc3)CC2)n1` (centres undefined) the growth was 64.1% (inactive). `Cc1cc(=O)oc2cc(OCCCOc3ccc(/C=C/C(=O)Nc4ccccc4N)cc3)ccc12` was tested, and the growth was 9.28% (active). `COc1c(F)ccc(C(=O)Nc2ccc3nc(NC(=O)C4CCCN(S(=O)(=O)c5ccc(C(F)(F)F)cc5)C4)sc3c2)c1F` (centres undefined) was tested, and the growth was 59.7% (inactive). In the case of `Cc1sc2c(c1C)C(c1ccc(Cl)cc1)=N[C@@H](CC(=O)NCCCCCNC(=O)COc1ccc(C3CCC(=O)NC3=O)cc1)c1nnc(C)n1-2` (some centres undefined), the growth is reported as -10.6% (active). With `COc1ccc(C(=O)/C=C/c2ccc(OCc3ccc(F)cc3)c(OC)c2)cc1OC` the growth was 26.8% (inactive). For `CCOC(=O)C1=C(N)N(c2ccccc2)C2=C(C(=O)CC(C)(C)C2)C1c1ccc(Cl)cc1Cl` (centres undefined), the growth was 20.9% (inactive). In the case of `CCCCSc1nc(Nc2ccc(S(N)(=O)=O)cc2)c(C#N)c(-c2ccc(Cl)cc2)n1`, the growth is reported as 75.5% (inactive). With `CC(C)CCNC(=O)N/C(N)=N/c1nc2ccccc2s1` the growth was 46.6% (inactive). With `CN(C)c1nc(NCCNS(=O)(=O)c2ccc(C3=Nc4c(N)nc(N)nc4NC(c4ccc(F)cc4)C3)cc2)nc(Nc2ccc(F)cc2)n1` (centres undefined) the growth was 40.6% (inactive). With `COc1ccc2cc([C@H](C)C(=O)N/N=C/c3ccc(Br)cc3)ccc2c1` the growth was 90.3% (inactive). In the case of `Cn1cc(-c2cc3nc(-c4cn(C)c5ncccc45)cc(N)n3n2)c2ccccc21`, the growth is reported as 35.1% (inactive). `COc1ccc(-c2cc(C(=O)NCc3ccccc3)nn2-c2ccc(S(C)(=O)=O)cc2)cc1OC` was tested, and the growth was 91.1% (inactive). For `COc1ccc(-c2ccc(SCC(=O)Nc3ccc(S(N)(=O)=O)cc3Br)nn2)cc1`, the growth was 76.9% (inactive). In the case of `C#CCOc1cc(N(CC)CC)ccc1C(C(=O)NC(C)(C)C)N(C(=O)C1CCc2cc(F)ccc2O1)c1cc(C)cc(C)c1` (centres undefined), the growth is reported as 18.8% (inactive). For `N#Cc1c(-c2ccc(Br)cc2)nc2n[nH]c(-c3ccc(Br)cc3)c2c1-c1ccc(F)cc1`, the growth was 74.6% (inactive). For `CSc1ccc(NC(=O)c2ccc3nn(/C(C#N)=C/c4ccccn4)nc3c2)cc1`, the growth was -39.9% (active).
